This passage reports growth results from PubChem BioAssay (NCI).

About 83,000 compounds went through this panel and 20% of them were active in at least one assay; those are over-represented in the sample as a whole.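 Single-concentration screen, 48 h exposure, 96-well plates. Endpoint: percent growth. Below 10 = active.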 Values without a mark were called inactive. Active and inactive are the calls of the source.

Among the test systems are SK-MEL-2 melanoma; EKVX NSCLC; SN12C renal; UO-31 renal; TK-10 renal; ACHN renal; CAKI-1 renal; A498 renal; CCRF-CEM leukemia; MOLT-4 leukemia.
Holding throughout (assay): NCI-60 one-dose screen, 48 h (100 = growth as untreated, 0 = no growth, -100 = all killed)
What all share (conditions): 10 µM unless noted

For the molecule `CC(=O)O[C@H]1CC[C@@]2(C)[C@@H](CC[C@@H]3[C@@H]2CC(=O)[C@@]2(C)[C@H]3C[C@@H](C3CCCC3=O)[C@@H]2C(C)=O)C1` (stereo not given in full), the growth in the test on SK-MEL-2 melanoma was 111%; in the test with EKVX NSCLC, 116%; with SN12C renal, 84.4%; with UO-31 renal, 88.3%; with TK-10 renal, 106%; with ACHN renal it was 107%. The growth with CAKI-1 renal is 114%; in the test with A498 renal, 97.1%; in the test with CCRF-CEM leukemia it was 92.9%; in the test with MOLT-4 leukemia it was 86.1%.
In the case of `CN(CSc1ccc(Cl)cc1)c1ccc(CSc2ccc(Cl)cc2)cc1`, the growth in the test with SK-MEL-2 melanoma was 78.1%; in the test with EKVX NSCLC it was 86.8%; in the test on SN12C renal, 36.9%; with UO-31 renal it was 26.6%; in the test on TK-10 renal it was 87.1%; in the test with ACHN renal, 87.4%. Also, the growth in the test on CAKI-1 renal is 44.7%; in the test with A498 renal, 71.8%; with CCRF-CEM leukemia it was 6.37% (active); in the test with MOLT-4 leukemia, 8.87% (active).
For `COc1ccc(CCN2C(=O)C(C)(C)SC2=S)cc1OC`, the growth with SK-MEL-2 melanoma was 107%; in the test with EKVX NSCLC, 94%; in the test on SN12C renal, 96%; in the test with UO-31 renal it was 88.9%; in the test on TK-10 renal, 96.3%; with ACHN renal it was 104%. Moreover, the growth with CAKI-1 renal was 88.1%; in the test on A498 renal it was 99.3%; in the test on CCRF-CEM leukemia, 92.3%; in the test with MOLT-4 leukemia it was 101%.
For the molecule `COc1ccc2c3c(c4ccccc4cc13)C(=O)N(CCN(C)CCN)C2=O`, the growth with SK-MEL-2 melanoma was 22.3%; with EKVX NSCLC, -48% (active); in the test with SN12C renal it was -63.3% (active); in the test with UO-31 renal, -83.7% (active); with TK-10 renal, -73.8% (active); with ACHN renal it was -71.6% (active). Moreover, the growth with CAKI-1 renal was 3.18% (active); in the test on A498 renal, -48.8% (active); in the test with CCRF-CEM leukemia, -65.1% (active); in the test on MOLT-4 leukemia it was -32.5% (active).
Consider `COC(c1ccccc1)(c1ccccc1)c1ccccc1`, for which the growth in the test with SK-MEL-2 melanoma was 118%; with EKVX NSCLC it was 85.3%; with SN12C renal, 97%; in the test with UO-31 renal, 105%; with TK-10 renal it was 123%; in the test on ACHN renal it was 101%. The growth was 72.1% in the test with CAKI-1 renal, 104% in the test on A498 renal, 131% in the test on CCRF-CEM leukemia and 123% with MOLT-4 leukemia.
As to `Oc1cccc2ccc(N/N=C/c3cc(CN4CCCCC4)c(O)c4ncccc34)nc12`, the growth in the test on SK-MEL-2 melanoma is -4.78% (active); with EKVX NSCLC it was 20%; with SN12C renal it was 17.6%; in the test with UO-31 renal it was -19% (active); with TK-10 renal, 32.5%; with ACHN renal, -28.9% (active). In addition, the growth was 6.88% (active) with CAKI-1 renal, 38.9% in the test with A498 renal, 10.7% with CCRF-CEM leukemia and 7.17% (active) in the test on MOLT-4 leukemia.
As for `CCN(CC)c1ccc(/C=C/c2cc(C)c3ccccc3n2)cc1`, the growth was 72.9% in the test on SK-MEL-2 melanoma; 92.8% in the test on EKVX NSCLC; 60% with SN12C renal; 66.6% in the test on UO-31 renal; 70.3% with TK-10 renal; 60.8% in the test with ACHN renal. The growth with CAKI-1 renal was 51.9%; with A498 renal, 51.7%; in the test with CCRF-CEM leukemia it was 53.4%; in the test on MOLT-4 leukemia, 23.5%.
Turning to `CN1CCN(c2ccc3nc(-c4[nH]ncc4Nc4ncnc5c4OCCCN5)[nH]c3c2)CC1`, the growth with SK-MEL-2 melanoma is -56.1% (active); in the test with EKVX NSCLC it was -59.6% (active); with SN12C renal, -59.5% (active); in the test with UO-31 renal it was -77.3% (active); in the test with TK-10 renal it was -62.7% (active); with ACHN renal, -98.4% (active). Also, the growth in the test on CAKI-1 renal is -86.2% (active); with A498 renal, -95.7% (active); in the test with CCRF-CEM leukemia, -25.7% (active); in the test on MOLT-4 leukemia it was -22.5% (active).
With `Nc1nc2c3ccncc3cc(-c3cccc(Cl)c3)c2c2cnccc12`, the growth is 59.1% in the test with SK-MEL-2 melanoma; 62.2% with EKVX NSCLC; 36.4% in the test on SN12C renal; 29.7% with UO-31 renal; 32.3% in the test with TK-10 renal; 26.6% with ACHN renal. Moreover, the growth with CAKI-1 renal is 29.1%; in the test with A498 renal it was -12% (active); with CCRF-CEM leukemia, 20%; in the test with MOLT-4 leukemia, 3.17% (active).
With `COC(=O)[C@]12CC[C@@H](C(C)=O)[C@@H]1[C@H]1CC[C@@H]3[C@@]4(C)C/C(=C/c5cccnc5)C(=O)C(C)(C)[C@@H]4CC[C@@]3(C)[C@]1(C)CC2`, the growth in the test on SK-MEL-2 melanoma was 68.1%; with EKVX NSCLC, 85.8%; with SN12C renal, 57.7%; with UO-31 renal, 56.6%; in the test with TK-10 renal it was 133%; in the test with ACHN renal, 32.5%. Moreover, the growth is 51% in the test on CAKI-1 renal, 80.6% in the test on A498 renal, 7.57% (active) in the test on CCRF-CEM leukemia and 5.47% (active) in the test with MOLT-4 leukemia.
With `C=COCCCCCCCCCCCCCCCCCC`, the growth in the test with SK-MEL-2 melanoma was 111%; in the test on EKVX NSCLC, 118%; in the test on SN12C renal it was 88.4%; in the test on UO-31 renal it was 124%; in the test on TK-10 renal, 101%; in the test on ACHN renal, 108%. Also, the growth is 99.7% in the test on CAKI-1 renal, 92.7% in the test with A498 renal, 91.5% in the test on CCRF-CEM leukemia and 96.3% with MOLT-4 leukemia.
Consider `COc1ccc(-c2cc(-c3cccs3)n(N=O)c(=O)c2C#N)cc1`, for which the growth was 105% in the test with SK-MEL-2 melanoma; 115% in the test with EKVX NSCLC; 95.8% with SN12C renal; 89.4% in the test on UO-31 renal; 114% in the test with TK-10 renal; 109% in the test on ACHN renal. The growth in the test on CAKI-1 renal was 102%; in the test on A498 renal, 87.7%; in the test with CCRF-CEM leukemia, 58.1%; in the test on MOLT-4 leukemia, 107%.
For `c1csc(-c2nc(-c3cc4ccccc4c(N4CCOCC4)n3)cs2)c1`, the growth with SK-MEL-2 melanoma was 47.4%; in the test on EKVX NSCLC it was 87.9%; in the test on SN12C renal, 92.4%; in the test with UO-31 renal, 71.3%; with TK-10 renal it was 123%; in the test on ACHN renal, 85.2%. Moreover, the growth in the test with CAKI-1 renal was 84.5%; in the test with A498 renal it was 86.2%; in the test with CCRF-CEM leukemia it was 107%; in the test with MOLT-4 leukemia, 92.1%.
